Assay results as given in PubChem BioAssay (NCATS).
Where “and” joins values, the source holds several entries; their conditions need not be identical. Equal values may be shown once. Records with an inconclusive call do not appear. Where a call stands in place of a potency, no number is given. Calls of active or inactive are those of the source. Calls follow the shape of the dose curve; as a rule, active = well fitted cell-killing curve with a large enough effect; inconclusive = small, poorly fitted or top-dose-only effect; inactive = flat fitted curve, though single readings scatter.

Assays:
[1] = Vero cells viability qHTS for Zika virus inhibitors (AID 1347167)
Outline: (§1)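 Counter-screen for cytotoxicity of hits from NS2B-NS3 protease qHTS. Overnight-attached cells (2.5 x 10^5 cells/mL, DMEM/4% FBS) were dosed in titration, incubated 24 to 48 hours, then assayed by CellTiter Glo.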

[2] = HepG2 cells viability qHTS for Zika virus inhibitors (AID 1347168); also: potency is read from the fitted curve at half-maximal effect
Outline: as §1

[3] = OV-KATE Cancer Cell Toxicity qHTS against the NCATS CANVASS Library (AID 1347345)
Outline: (§2)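 Following a 4 h pre-incubation of 1000 seeded cells, compounds were pinned in an 11-pnt dilution series and left for 72 h; viability then came from CellTiter-Glo.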

[4] = HPAF-II Cancer Cell Toxicity qHTS against the NCATS CANVASS Library (AID 1347346); also: series mostly up to about 38 µM; nearly all actives have a fitted effect of over 55% in size
Outline: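 Luminescence from CellTiter-Glo, added after 72 h compound exposure and a 15 min room-temperature incubation, served as the viability readout. HPAF-II cells (1000/well) received an 11-point concentration series.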

[5] = UWB1.289 Cancer Cell Toxicity qHTS against the NCATS CANVASS Library (AID 1347347); also: series mostly up to about 38 µM; nearly all actives have a fitted effect of over 60% in size
Outline: as §2

[6] = OV-SAHO Cancer Cell Toxicity qHTS against the NCATS CANVASS Library (AID 1347348); also: series mostly up to about 38 µM; nearly all actives have a fitted effect of over 55% in size
Source text: Natural products and their derivatives continue to be wellsprings of nascent therapeutic potential. However, many laboratories have limited resources for biological evaluation, leaving their previously isolated or synthesized compounds largely or completely untested. To address this issue, the Canvass library of natural products was assembled (https://tripod.nih.gov/canvass), in collaboration with academic and industry researchers, for quantitative high-throughput screening (qHTS) across a diverse set of cell-based and biochemical assays. The pure (>85% purity by liquid chromatography/mass spectrometry [LC/MS]) Canvass library of 346 natural products were submitted by 45 academic laboratories and companies around the world. […] The library was formatted into 1536-well plates and evaluated in 50 qHTS (in an 11-pnt concentration series) bioassays with broad scope of disease-relevant mechanisms. The resulting data set from 50 different assays was then systematically analyzed to identify overall trends and specific natural products with interesting biological activities. […]
Cancer Cell Toxicity protocol for cell lines COV-362, OV-KATE, OV-SAHO, UWB1.289, UWB1.289-WTBRCA1, HEK-293, HPAF-II, Panc-1005, SW1088, or U-118MG. […] Luminescence signal was acquired via the ViewLux plate reader (PerkinElmer) using a clear filter, 2 second exposure and 2x binning settings.

[7] = Panc-1005 Cancer Cell Toxicity qHTS against the NCATS CANVASS Library (AID 1347349); also: series mostly up to about 38 µM; nearly all actives have a fitted effect of over 60% in size
Outline: as §2

SMILES: CN(C)[C@@H]1C(=O)C(C(N)=O)=C(O)[C@@]2(O)C(=O)C3=C(O)c4c(O)cccc4[C@@](C)(O)[C@H]3[C@H](O)[C@@H]12
- Potency [1]: inactive
- Potency [2]: inactive

SMILES: CC1=C(O)C(=O)C=C2C1=CC=C1[C@@]2(C)CC[C@@]2(C)[C@@H]3C[C@](C)(C(=O)O)CC[C@]3(C)CC[C@]12C
- Potency [2]: 18.5 µM (active) and 7.37 µM (active)

SMILES: NCCc1c[nH]c2ccccc12
- outcome [3]: inactive
- outcome [4]: inactive
- outcome [5]: inactive
- outcome [6]: inactive
- outcome [7]: inactive

SMILES: NCCc1c[nH]c2ccc(O)cc12
- outcome [3]: inactive
- outcome [4]: inactive
- outcome [5]: inactive
- outcome [6]: inactive
- outcome [7]: inactive
